PAX8 inh HTS = inhibitors of PAX8 transcriptional activity in RMG-I cells | inhibition, % at 12.6 µM | hit rate 1.2% among 360,000 | RMG-I TPO-luciferase reporter, SteadyGlo, 24 h;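 active means mean replicate inhibition at least 60% with every replicate also reaching 60%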;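 further: luciferase light reporting Pax8 driven TPO promoter activity; plate controls were median of neutral control wells for no effect and mitoxantrone controls for full effect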
INS-1E GSIS act = GLuc luminescence reporter in INS-1E cells, primary screen for activators of glucose-dependent secretion of insulin | hit rate 0.61% among 370,000 | INS-1E GLuc reporter insulin secretion, 2-3 h | activation, % at 16.6 µM;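 active means lowest replicate activation of at least 40%, so every replicate reaches that level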;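 further: 0% = median of neutral control wells and 100% = median of IBMX positive control wells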
miR-122 sensor = blocks miR-122 activity in Huh7 sensor cells. Huh7 miR-122 Renilla luciferase sensor, 48 h; neutral wells = 0, positive control = 100. activation (reporter increase), % at 12.5 µM. hit rate 0.3% among 340,000. AID 602342;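 active means mean replicate activation score at least 90 and every replicate individually at or above 90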;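 further: higher luciferase means less miR-122 activity so hits act as miR-122 inhibitors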
Env fusion inh = inhibitors of HIV Env-mediated cell fusion | hit rate 1.1% among 360,000 | HeLa-JRFL Env/CEM21 cell fusion, luciferase | inhibition, % at 12.3 µM;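 active means mean replicate inhibition score of at least 50 and every replicate individually at or above 50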;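 further: 0% = plate neutral controls and 100% = maraviroc near 300 nM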
C2C12 statin = suppressors of simvastatin-induced myotoxicity in C2C12 myotubes. hit rate 0.78% among 330,000. rescue of ATP level, % at 7.49 µM. ATP luminescence, 48 h; scaled: DMSO 0, geranylgeraniol control 100;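 active means mean ATP rescue above about 67%, or every replicate alone reaching that limit, limit read from the data, passing the limit was not always enough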;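 further: myotubes were challenged with 10 µM simvastatin during compound exposure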
EWS-Fli inh = inhibitors of EWS/Fli oncoprotein transcriptional activity; A673 NR0B1-luciferase reporter, viability-normalised; inhibition, % at 12.6 µM; hit rate 0.67% among 350,000;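 active means mean inhibition of at least 50% after viability correction, with every replicate also passing that limit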;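 further: firefly luciferase signal divided by Alamar Blue viability fluorescence both relative to DMSO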
* hit, by the source's call; ! = a repeat was not active; [ ] = remark or other dose. Most compounds without a hit are left out; they make up all but 3.1% or so of the library.

For Cc1ccccc1-n1sc2cc(F)ccc2c1=O the results were PAX8 inh HTS -2, INS-1E GSIS act 45*, miR-122 sensor -3, Env fusion inh -16, C2C12 statin -12 and EWS-Fli inh 29.
CC1(C)N=C(N)N=C(N)N1CCCCc1ccccc1 was read as PAX8 inh HTS 73*, INS-1E GSIS act -55, miR-122 sensor 5, Env fusion inh 75*, C2C12 statin 10 and EWS-Fli inh 46.
CN(C[C@H](Cc1ccccc1)N(C[C@@H](CC1CCCCC1)N(CCc1ccccc1)N=O)N=O)N=O was read as PAX8 inh HTS 9, INS-1E GSIS act -19, miR-122 sensor 5, Env fusion inh 56*, C2C12 statin -10 and EWS-Fli inh 6.
Cc1ccc(S(=O)(=O)N(C)C[C@@H]2Oc3ccc(NC(=O)CCC(F)(F)F)cc3CC(=O)N([C@@H](C)CO)C[C@H]2C)cc1 was read as PAX8 inh HTS 17, INS-1E GSIS act -8, miR-122 sensor -7[16.7 µM], C2C12 statin 2 and EWS-Fli inh 7.
For N#Cc1nc(N2CCOCC2)nc(N2CCOCC2)n1 the results were INS-1E GSIS act 57*, miR-122 sensor -4 and C2C12 statin -3.
For Cc1nc2ccccc2nc1N1CCCCC1 the results were miR-122 sensor 2.
Screening O=C(Nc1cc(C(F)(F)F)ccc1F)C1Cc2c(-c3ccccc3Oc3ccccc3)ccnc2O1 (configuration not stated) returned PAX8 inh HTS 27, miR-122 sensor -2, Env fusion inh 79*, C2C12 statin 1 and EWS-Fli inh 9.
For C=C(C)CN(CC)C(=O)COc1ccc(S(=O)(=O)Nc2ccc(OC)cc2)cc1 the results were miR-122 sensor 186*, Env fusion inh -10 and C2C12 statin -2.
C[C@@H]1CCCCO[C@H](CN(C)C(=O)c2ccccc2)[C@@H](C)CN([C@H](C)CO)C(=O)c2cc(NC(=O)Nc3ccc4c(c3)OCO4)ccc2O1 was read as PAX8 inh HTS 4, INS-1E GSIS act 10, miR-122 sensor 2[16.7 µM], Env fusion inh -14[16.7 µM] and EWS-Fli inh -1.
`COc1cccc(/C=C2\SC(=S)N(CCC(=O)N3CCCCC3CCO)C2=O)c1` (configuration not stated) gave PAX8 inh HTS 70*, INS-1E GSIS act -11, miR-122 sensor 49, Env fusion inh -7, C2C12 statin 41 and EWS-Fli inh 4.
Screening C[C@H]1CN([C@@H](C)CO)C(=O)c2cc(/C=C/c3ccccc3)cnc2O[C@@H]1CN(C)Cc1ccccc1 returned INS-1E GSIS act -19, miR-122 sensor 1[16.7 µM], Env fusion inh 29[16.7 µM], C2C12 statin 13 and EWS-Fli inh 14.
For Cc1ccc2nc(N3CCN(C(=O)CCCC(=O)O)CC3)nc(-c3ccccc3)c2c1 the results were PAX8 inh HTS 7, INS-1E GSIS act 57*, Env fusion inh 5, C2C12 statin -4 and EWS-Fli inh -3.
Screening C[C@H](CO)N1C[C@H](C)[C@@H](CN(C)S(=O)(=O)CC(F)(F)F)OCc2ccccc2-c2ccccc2C1=O returned PAX8 inh HTS -24, Env fusion inh -3[16.7 µM], C2C12 statin -17 and EWS-Fli inh 3.
`C=C1CCN([C@@H](Cc2ccccc2)C(=O)Nc2ccc(OC)cc2)S(=O)(=O)c2ccccc21` gave PAX8 inh HTS 9, INS-1E GSIS act -13, miR-122 sensor 2, Env fusion inh 105*, C2C12 statin -98 and EWS-Fli inh -1.
For CCCN1C[C@@H](C)[C@@H](OC)CN(C)C(=O)c2ccc(NC(=O)C3CCC3)cc2OC[C@H]1C the results were INS-1E GSIS act 10, miR-122 sensor 5[16.7 µM], Env fusion inh 6[16.7 µM], C2C12 statin -15 and EWS-Fli inh -3.
For CCOc1ccc(N(CC(=O)Nc2ccc(C)cc2)S(=O)(=O)c2c(C)noc2C)cc1 the results were PAX8 inh HTS 13, INS-1E GSIS act -39, miR-122 sensor -1, Env fusion inh -24, C2C12 statin 18 and EWS-Fli inh 7.
For O=C(NC1CCCc2c1cnn2-c1cc(F)cc(F)c1)c1ccccn1 (configuration not stated) the results were PAX8 inh HTS 11, INS-1E GSIS act -4, miR-122 sensor 2, Env fusion inh 16 and C2C12 statin -3.
Screening C[C@@H]1CCCCO[C@H](CN(C)C(=O)c2ccccc2)[C@@H](C)CN([C@@H](C)CO)C(=O)c2cc(NC(=O)Nc3ccc(C(F)(F)F)cc3)ccc2O1 returned PAX8 inh HTS 94*, INS-1E GSIS act 3, miR-122 sensor 3[16.7 µM], Env fusion inh inconclusive and EWS-Fli inh -7.
`CCSc1nc(COC(=O)NC)c(COC(=O)NC)n1C` gave PAX8 inh HTS 7, miR-122 sensor 8, Env fusion inh -5, C2C12 statin 3 and EWS-Fli inh -11.
For COc1cccc(CN2CC3(C2)CN(C(=O)C2CC2)[C@H](CO)c2c3c3ccc(OC)cc3n2C)c1 the results were INS-1E GSIS act 2 and EWS-Fli inh 3.
For CCCN1CN(Cc2ccco2)c2nc3ccccc3n2C1 the results were INS-1E GSIS act 35, miR-122 sensor -3, Env fusion inh -103 and C2C12 statin 89*.
`COc1ccc2c3c(n(C)c2c1)[C@@H](CO)N(C(=O)c1ccc(F)cc1)CC31CCN(CC2CCOCC2)CC1` gave INS-1E GSIS act 5, Env fusion inh -7[16.7 µM] and EWS-Fli inh 1.
`COC(=O)C1C(OC)=CC(=O)C2CCCCC21` (configuration not stated) gave PAX8 inh HTS -17, INS-1E GSIS act 18, miR-122 sensor -7, Env fusion inh 57*, C2C12 statin -6 and EWS-Fli inh 3.
For CCCCCCCCCCOC(=O)Cn1c(COc2cccc(C)c2)[n+](C)c2ccccc21 the results were PAX8 inh HTS 36, INS-1E GSIS act 171*, Env fusion inh 26, C2C12 statin -116 and EWS-Fli inh 15.
Cn1cnc(S(=O)(=O)N2C[C@@H](O)COC[C@H]3O[C@@H](CC(=O)NC4CCCC4)CC[C@@H]32)c1 was read as PAX8 inh HTS -9, INS-1E GSIS act 11, miR-122 sensor 127*[16.7 µM], C2C12 statin -4 and EWS-Fli inh 4.
C=C1SC(=Nc2c(C)cccc2Cl)N(C(=O)c2sc3ccccc3c2Cl)C12CCCCC2 was read as PAX8 inh HTS 14, INS-1E GSIS act 135*, Env fusion inh 13, C2C12 statin -13 and EWS-Fli inh 0.
For CCCCc1c(-c2ccccc2F)ncn1CCc1ccccc1OC the results were PAX8 inh HTS -4, INS-1E GSIS act 64*, Env fusion inh 65* and EWS-Fli inh 33.

High-throughput results from PubChem.
